# A549 tox = kills or reduces viability of A549 cells in Nrf2 counter-screen | A549 ARE-Fluc cells, CellTiter-Fluor viability, 18-24 h | Potency, µM (highest dose often 46 µM), inactives show at the highest dose activity change, negative = cytotoxicity, hits mostly inhibitors | hit rate 0.16% among 390,000 | AID 504648; further: potency means the concentration at half of the fitted maximal effect; on the % scale 0 is the no-effect control and ±100 the full control effect
#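 A549 ARE_Fluc cells in 5% FBS OPTI-MEM were exposed to compounds in concentration-response for 18-24 h at 37 deg C. Viability was read by CellTiter-Fluor fluorescence (Ex 405/Em 525) after 30 min, before the luciferase read.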
# IL-2 act = activates IL-2 in a cell-based reporter assay. IL-2 activation reporter assay, cell-based qHTS; stimulated with anti-CD3/CD4/CD28 beads; in transgenic mouse T cells. activation, % (series mostly up to about 46 µM). hit rate 0.065% among 360,000. AID 652025; in the data active means activation above about 50%; inconclusive means mostly about 30% to 49%; further: 0% is about no effect
#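 Screening format: compound pinned onto unstimulated transgenic mouse T cells, 60 min incubation, then anti-CD3/anti-CD4/anti-CD28 bead stimulation for 18 hours at 37 degrees C, followed by EGFP and DsRed detection.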
# p53 reactivator = re-activators of mutant p53; AID 504706; H1299 p53-A138V BP100-luciferase reporter, luminescence, 24 h; Potency, µM (doses to about 92.2 µM), without a hit: at the highest dose activity change, positive = activation, most hits filed as activators; hit rate 0.063% among 320,000; further: potency means the concentration at half of the fitted maximal effect; % of control where 0% means no effect; nearly all actives have a fitted effect of over 45% in size
#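 p53-null H1299 cells stably carrying temperature-sensitive p53-A138V and a BP100-luciferase reporter were pinned with compounds (4-point, 1:5 series) and held 24 hrs at 37 deg C. Luminescence was read 10 min after detection reagent.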
# Nrf2 inh = blocks Nrf2 signaling; A549 ARE-Fluc reporter, luciferase luminescence, 18-24 h; Potency, µM (titrated, usually from 46 µM), for the others: top-dose activity change, negative = inhibition, hits mostly inhibitors; hit rate 2.1% among 360,000; AID 504444; further: potency means the concentration at half of the fitted maximal effect; on the % scale 0 is the no-effect control and ±100 the full control effect; nearly all actives have a fitted effect of over 60% in size
#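 Quantitative HTS in A549 cells stably bearing an antioxidant response element-firefly luciferase construct. Inhibition of Nrf2-driven transcription was scored by luminescence after 18-24 h of compound exposure at 37 °C.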
# BRCA1 expr act = increases BRCA1 expression. hit rate 1.1% among 380,000. MCF7-BRCA1-FFLuc reporter, luminescence, 48 h; response scale: scaled: vehicle 0%, 10 µM genistein 100%. Potency, µM (series often up to 46.1 µM), for inactives: at the highest dose activation, actives largely listed as activators; further: potency means the concentration at half of the fitted maximal effect; nearly all actives have a fitted effect of over 80% in size
#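 Luminescence from a BRCA1-driven firefly luciferase in MCF7 cells was the read-out, taken 15 min after substrate addition following 48 h compound exposure at 37 °C. Data were normalized to a 10 microM genistein control and DMSO vehicle.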
# Nrf2 ARE act = activators of Nrf2 (ARE) signaling | AREc32 ARE-luciferase reporter (MCF7-derived line), luminescence, 24 h | Potency, µM (highest dose often 46.1 µM), without a hit: top-dose activation, most hits filed as activators | hit rate 0.31% among 410,000 | AID 624171; further: potency means the concentration at half of the fitted maximal effect; % of control where 0% means no effect; nearly all actives have a fitted effect of over 65% in size
#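 AREc32 cells carrying an ARE-driven firefly luciferase, 1000 cells/well in OPTI-MEM with 5% FBS, dosed after overnight attachment and incubated 24 hr at 37 deg C. Steady-Glo luminescence read after 30 min at RT.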
# * = called active by the depositor; ? = inconclusive; nt = not tested or not shown; [ ] = dose if it differs, or a comment. In the library only some 3.2% were active in any assay of this set; here they are far more common. Unless noted, the call rests on the fitted dose curve; in most records, active means well fitted curve in the direction sought with a large enough effect; inconclusive means small, poorly fitted or top-dose-only effect, or another doubt; inactive means no such curve, though single readings can be large; an effect the other way counts as inactive or inconclusive.
SMILES,A549 tox,IL-2 act,p53 reactivator,Nrf2 inh,BRCA1 expr act,Nrf2 ARE act
O=C(c1ccc(F)cc1)N1CCCN(c2nc(-c3ccccc3)ns2)CC1,2.0%,-0.3,-2.7%,-4.3%,-0.3%,0.0%
Cc1nc(C)c(-c2ccc(SCC(=O)Nc3cccc(F)c3)nn2)s1,?,-0.1,-9.4%,14.6µM*,-2.7%,3.8%
COc1cccc(OCc2cc(C(=O)N(C)CCC3CCCCO3)no2)c1 (configuration not stated),-3.0%,-4.5,-9.2%,?,43.7%,0.4%
Cc1cc(NC(=O)COC(=O)c2cc([N+](=O)[O-])ccc2N2CCOCC2)ccc1Br,?,-0.4,-5.8%,18.4µM*,-55.6%,-0.2%
N#Cc1cc2c(nc1SCc1ccccc1)CCC2,7.1%,-3.1,5.6%,1.0%,14.2%,-0.3%
COc1ccc(CNC(=O)C(Cc2ccccc2)NS(=O)(=O)c2ccc3c(c2)CCN3C(C)=O)cc1 (configuration not stated),18.1%,nt,nt,0.6%,nt,2.7%
CCn1cc(/C=C(\NC(=O)c2ccc(C)cc2)C(=O)NCCCn2ccnc2)c2ccccc21,3.7%,nt,nt,-18.5%,3.2%,0.5%
Cc1ccc(N(Cc2cccs2)C(=O)COc2ccccc2[N+](=O)[O-])cc1,-1.4%,nt,nt,-11.5%,nt,6.6%
Cc1cccc(C)c1OCC(=O)N/N=C/C=C/c1ccco1,-5.2%,0.0,-8.6%,3.0%,-44.9%,1.58µM*
O=C1CCCN1c1ccc(S(=O)(=O)Nc2cccnc2)cc1,-0.1%,-0.7,18.1%,-7.1%,-32.4%,-1.0%
CC1CCN(c2ccc3nnc(CCC(=O)NC(C)C)n3n2)CC1,-4.7%,-2.4,-2.1%,-10.4%,1.1%,-1.1%
CC1(C(=O)N2CCN(c3ccc([N+](=O)[O-])cc3)CC2)CC1(Cl)Cl (configuration not stated),-24.8%,-0.4,nt,18.4µM*,-2.7%,2.9%
CC1CC(C)CN(S(=O)(=O)c2ccc(C(=O)Nc3nnc(-c4cccs4)o3)cc2)C1 (configuration not stated),?,-3.7,?,5.01µM*,-90.2%,-0.6%
O=c1[nH]c2cc([N+](=O)[O-])ccc2c2cc(Br)ccc12,nt,-1.8,nt,nt,-56.3%,3.16µM*
COc1ccccc1N1C(=O)C(Cl)=C(Nc2ccccc2O)C1=O,1.2%,-2.1,?,12.1%,-16.8%,12.6µM*
CS(=O)(=O)n1nc(-c2ccc(Cl)cc2)nc1N,1.1%,-0.3,7.0%,3.9%,19.8%,0.8%
CCCCN(C(=O)CSc1nnc(-c2ccc(Cl)cc2)o1)c1c(N)n(CC(C)C)c(=O)[nH]c1=O,?,2.1,-5.0%,18.4µM*,-21.7%,-0.4%
COc1ccccc1CNC(=O)CSc1nc2nc(C)c(Cc3ccccc3C)c(C)n2n1,2.0%,nt,nt,26.6%[9.27 µM],nt,2.8%
COC(=O)c1ccsc1NC(=O)CSc1nnnn1Cc1ccccc1,6.0%,-0.3,-4.2%,-6.6%,-78.2%,7.94µM*
O=C1[C@H](Cc2ccccc2)NCCCC[C@@H](c2ccc(Cl)cc2)N1Cc1ccccc1,14.2%,-0.7,nt,10.8%,-30.5%,0.5%
Cc1ccc(Cl)cc1NC(=O)N1CCC(CN2CCCCCC2)CC1,-11.2%,nt,nt,26.8%,nt,0.1%
Cc1ccc(C(=O)Nc2ccc(-c3cn4cccnc4n3)cc2)cc1C,-11.3%,nt,nt,23.1µM*,20.3%,-1.2%
O=C(N/N=C/C1=C(N2CCOCC2)C(=C\c2ccccc2)/CC1)Nc1ccccc1,-5.8%,0.2,-1.2%,-6.3%,-34.6%,4.3%
Cc1cc(C)c2c(CC(=O)Nc3ccc(S(=O)(=O)Nc4ncccn4)cc3)coc2c1,2.1%,nt,nt,-16.9%,nt,0.0%
CCCCNC(=O)COC(=O)c1ccc(C)c(NC(=O)c2ccco2)c1,6.3%,0.7,0.8%,7.0%,0.0%,3.4%
CC(=O)NC(c1ccccc1)c1cc(Cl)c2cccnc2c1O (configuration not stated),?,-3.4,6.8%,18.4µM*,-58.9%,2.5%
CCOC(=O)c1cc2ccc3ccccc3c2s1,-0.1%,-0.3,25.1µM*,?,48.3%,4.7%
O=c1c2[nH]c3cc(Br)sc3c2cnn1Cc1ccccc1F,-10.7%,nt,nt,-11.2%,nt,nt
CN(Cc1ccccc1)C(=O)c1cccc(NC(=O)Cc2cccc([N+](=O)[O-])c2)c1,-3.3%,-4.3,-3.9%,16.4µM*,-12.0%,-0.1%
